We go through 39 compounds from PubChem BioAssay.

Activity calls are given as the source filed them.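 How the source made its calls: active means compounds whose cell count with miR-34 switched on is under 0.7 times the count with it off; inactive means the rest.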

The first test is described as follows: sensitizers of A549 cells to miR-34 induction, primary screen, imaging, A549 dox-inducible miR-34, nuclei and caspase counts (AID 1347080). Further: test concentration not given here. As to conditions: A549 miR-34 inducible, Hoechst nuclei count, 48 h; stronger effect = lower value; cell number ratio, induced over uninduced.
Consider `O=C(O)CCCCCCCCCCCNC(=O)NC1CCCCC1`, for which the fold change was 0.963 (inactive).

As to `CCCCC/C=C\C/C=C\C/C=C\CCCCCCC(=O)OC`, the fold change was 1.11 (inactive).

Turning to `CC/C=C\C/C=C\C/C=C\CCCCCCCC(=O)N[C@@H](Cc1ccc(O)cc1)C(=O)O`, the fold change was 0.852 (inactive).

Take `CC(C)OC(=O)CCC/C=C\C[C@@H]1[C@@H](/C=C/[C@@H](O)CCc2ccccc2)[C@H](O)C[C@@H]1O`: the fold change was 0.961 (inactive).

In the case of `CC(C)Oc1ccc(Cc2ccc(NC3=NCCN3)cc2)cc1`, the fold change was 0.976 (inactive).

In the case of `CCCCCC(=O)/C=C/[C@@H]1[C@@H](CCCCCCC(=O)O)[C@@H](O)C[C@H]1O`, the fold change was 1.03 (inactive).

Consider `CCCCCC(=O)CC[C@@H]1[C@@H](C/C=C\CCCC(=O)OC(C)C)[C@@H](O)C[C@H]1O`, for which the fold change was 0.977 (inactive).

Regarding `O=C(O)CCC/C=C\C[C@@H]1[C@@H](/C=C/C(=O)COc2cccc(C(F)(F)F)c2)[C@H](O)C[C@@H]1O`, the fold change is 0.949 (inactive).

For the compound `O=C(O)/C=C/CCCCCCCCC(=O)O`, the fold change is 0.99 (inactive).

For `CCCCC[C@H](O)/C=C/[C@@H]1[C@@H](C/C=C\CCCC(=O)NCC)[C@@H](O)C[C@H]1O`, the fold change is 0.749 (inactive).

`CCCCCCCCCCCCCCCC(=O)OC[C@@H](O)COP(=O)([O-])OCC[N+](C)(C)C`: the fold change is 1.02 (inactive).

For `CCCCC[C@H](O)/C=C/[C@@H]1[C@@H](C/C=C\CCCC(=O)OC)[C@@H](O)C[C@H]1O`, the fold change is 0.963 (inactive).

Regarding `CC(C)=CCC/C(C)=C/CC/C(C)=C/C(O)P(=O)(O)O` (stereo not drawn), the fold change is 0.968 (inactive).

For `CCCCCCCCC#CCCCCCCCC(=O)c1nc2ncccc2o1`, the fold change was 1.03 (inactive).

In the case of `CC(C)CCCC(C)NC(C)C` (stereo not drawn), the fold change is 0.993 (inactive).

Take `CCCCC[C@H](O)CC[C@@H]1[C@@H](CCCCCCC(=O)O)[C@@H](O)C[C@H]1O`: the fold change was 0.832 (inactive).

Consider `O=C(CCC/C=C\C[C@H]1C(=O)C[C@@H](O)[C@@H]1/C=C/[C@@H](O)CCc1ccccc1)NC(CO)CO`, for which the fold change was 0.931 (inactive).

Consider `O=C(O)CCCCCC[C@@H]1C(=O)NC(=O)N1CCC(O)C1CCCCC1` (stereo partly drawn), for which the fold change is 1.01 (inactive).

With `CC(C)CCCC(C)CCCC(C)CCCC(C)CC(=O)O` (stereo not drawn), the fold change is 0.992 (inactive).

On to `O=c1[nH]cc(CO)c(=O)[nH]1`, for which the fold change was 1.01 (inactive).

Turning to `COc1ccc(C2=N[C@@H](c3ccc(Cl)cc3)[C@@H](c3ccc(Cl)cc3)N2C(=O)N2CCNC(=O)C2)c(OC(C)C)c1`, the fold change is 1.1 (inactive).

For the compound `C/C=C/C(=O)O[C@H](COCCCCCCCCCCCCCCCC)COP(=O)([O-])OCC[N+](C)(C)C`, the fold change is 0.851 (inactive).

With `CC(C(=O)Nc1cccc(N=Cc2c(O)ccc3ccccc23)c1)c1ccccc1` (stereo not drawn), the fold change was 0.971 (inactive).

With `CCCCC/C=C\C/C=C\C/C=C\C/C=C\CCCC(=O)NC[C@]1(C)CCC[C@]2(C)c3ccc(C(C)C)cc3CC[C@@H]12`, the fold change was 0.99 (inactive).

Take `CCCCCC(=O)CC[C@@H]1[C@@H](CCCCCCC(=O)O)[C@@H](O)C[C@H]1O`: the fold change was 0.953 (inactive).

As to `O=C(O)CCCCCC[C@H]1C(=O)NC(=O)N1CCC(O)C1CCCCC1` (stereo partly drawn), the fold change is 1.09 (inactive).

For `CC(C)CCCCCCC/C=C\C(=O)O`, the fold change is 0.991 (inactive).

Regarding `CC(C)CCC[C@@H](C)[C@H]1CC[C@H]2[C@@H]3CC(=O)[C@@]4(O)C[C@@H](O)CC[C@]4(C)[C@H]3CC[C@]12C`, the fold change was 0.89 (inactive).

Consider `CCOC(=O)c1ccc(N=Nc2ccc(O)c(CC(=O)O)c2)cc1`, for which the fold change was 0.95 (inactive).

Take `CCCCCC(=O)/C=C/C=O`: the fold change is 1.01 (inactive).

In the case of `CCCCC/C=C\C/C=C\CCCCCCCC(=O)OC[C@H](O)CO`, the fold change is 0.698 (active).

As for `COc1ccc2c(c1)c(CC(=O)Nc1cccnc1)c(C)n2C(=O)c1ccc(Cl)cc1`, the fold change was 0.996 (inactive).

Take `Nc1nc2[nH]c(=O)[nH]c2c(=O)[nH]1`: the fold change is 0.901 (inactive).

`CCCCCCCCCCCCCCCCOC[C@H](COP(=O)([O-])OCCCCCC[N+](C)(C)C)OC(C)=O`: the fold change is 0.912 (inactive).

Take `O=C(CCC/C=C\C[C@@H]1[C@@H](/C=C/[C@@H](O)CCc2ccccc2)[C@H](O)C[C@@H]1O)NC(CO)CO`: the fold change was 0.978 (inactive).

Take `C[C@H](CCCO)[C@H]1CC[C@H]2[C@@H]3[C@H](O)C[C@H]4CC(=O)CC[C@]4(C)[C@H]3C[C@H](O)[C@]12C`: the fold change is 0.847 (inactive).

`FC(F)(F)c1ccc(/C=C/c2cc(Cl)cc(Cl)c2)cc1`: the fold change is 1.01 (inactive).

For the compound `C/C(O)=C1\C(=O)[C@@H]2[C@H]3c4c[nH]c5cccc(c45)C[C@H]3C(C)(C)N2C1=O`, the fold change is 1.02 (inactive).

Turning to `CC(C)(C)OC(=O)Nc1cccc2[nH]ccc12`, the fold change was 0.913 (inactive).

The test is the same for the next values; noted with them: A549 miR-34 inducible, Hoechst nuclei count, 48 h; measured here: relative caspase fold change +Dox/-Dox.
As for `O=C(O)CCCCCCCCCCCNC(=O)NC1CCCCC1`, the fold change amounted to 0.896.

`CCCCC/C=C\C/C=C\C/C=C\CCCCCCC(=O)OC`: the fold change stood at 0.903.

Take `CC/C=C\C/C=C\C/C=C\CCCCCCCC(=O)N[C@@H](Cc1ccc(O)cc1)C(=O)O`: the fold change came out at 2.46.

As to `CC(C)OC(=O)CCC/C=C\C[C@@H]1[C@@H](/C=C/[C@@H](O)CCc2ccccc2)[C@H](O)C[C@@H]1O`, the fold change amounted to 1.39.

Take `CC(C)Oc1ccc(Cc2ccc(NC3=NCCN3)cc2)cc1`: the fold change is 0.967.

In the case of `CCCCCC(=O)/C=C/[C@@H]1[C@@H](CCCCCCC(=O)O)[C@@H](O)C[C@H]1O`, the fold change is 1.29.

As to `CCCCCC(=O)CC[C@@H]1[C@@H](C/C=C\CCCC(=O)OC(C)C)[C@@H](O)C[C@H]1O`, the fold change is 1.56.

On to `O=C(O)CCC/C=C\C[C@@H]1[C@@H](/C=C/C(=O)COc2cccc(C(F)(F)F)c2)[C@H](O)C[C@@H]1O`, for which the fold change is 0.381.

For the compound `O=C(O)/C=C/CCCCCCCCC(=O)O`, the fold change was found to be 1.16.

Take `CCCCC[C@H](O)/C=C/[C@@H]1[C@@H](C/C=C\CCCC(=O)NCC)[C@@H](O)C[C@H]1O`: the fold change amounted to 1.63.

For `CCCCCCCCCCCCCCCC(=O)OC[C@@H](O)COP(=O)([O-])OCC[N+](C)(C)C`, the fold change was found to be 1.32.

In the case of `CCCCC[C@H](O)/C=C/[C@@H]1[C@@H](C/C=C\CCCC(=O)OC)[C@@H](O)C[C@H]1O`, the fold change was determined as 1.19.

For `CC(C)=CCC/C(C)=C/CC/C(C)=C/C(O)P(=O)(O)O` (stereo not drawn), the fold change worked out at 0.767.

As to `CCCCCCCCC#CCCCCCCCC(=O)c1nc2ncccc2o1`, the fold change was 1.11.

In the case of `CC(C)CCCC(C)NC(C)C` (stereo not drawn), the fold change was 0.874.

With `CCCCC[C@H](O)CC[C@@H]1[C@@H](CCCCCCC(=O)O)[C@@H](O)C[C@H]1O`, the fold change is 1.1.

For the compound `O=C(CCC/C=C\C[C@H]1C(=O)C[C@@H](O)[C@@H]1/C=C/[C@@H](O)CCc1ccccc1)NC(CO)CO`, the fold change was 0.89.

For `O=C(O)CCCCCC[C@@H]1C(=O)NC(=O)N1CCC(O)C1CCCCC1` (stereo partly drawn), the fold change came to 2.01.

With `CC(C)CCCC(C)CCCC(C)CCCC(C)CC(=O)O` (stereo not drawn), the fold change came out at 0.832.

Turning to `O=c1[nH]cc(CO)c(=O)[nH]1`, the fold change was found to be 1.05.

As for `COc1ccc(C2=N[C@@H](c3ccc(Cl)cc3)[C@@H](c3ccc(Cl)cc3)N2C(=O)N2CCNC(=O)C2)c(OC(C)C)c1`, the fold change came to 0.974.

For `C/C=C/C(=O)O[C@H](COCCCCCCCCCCCCCCCC)COP(=O)([O-])OCC[N+](C)(C)C`, the fold change is 1.03.

Take `CC(C(=O)Nc1cccc(N=Cc2c(O)ccc3ccccc23)c1)c1ccccc1` (stereo not drawn): the fold change worked out at 1.6.

As to `CCCCC/C=C\C/C=C\C/C=C\C/C=C\CCCC(=O)NC[C@]1(C)CCC[C@]2(C)c3ccc(C(C)C)cc3CC[C@@H]12`, the fold change was 1.27.

Turning to `CCCCCC(=O)CC[C@@H]1[C@@H](CCCCCCC(=O)O)[C@@H](O)C[C@H]1O`, the fold change was 1.23.

Turning to `O=C(O)CCCCCC[C@H]1C(=O)NC(=O)N1CCC(O)C1CCCCC1` (stereo partly drawn), the fold change was determined as 1.38.

In the case of `CC(C)CCCCCCC/C=C\C(=O)O`, the fold change was 0.344.

With `CC(C)CCC[C@@H](C)[C@H]1CC[C@H]2[C@@H]3CC(=O)[C@@]4(O)C[C@@H](O)CC[C@]4(C)[C@H]3CC[C@]12C`, the fold change was determined as 2.89.

In the case of `CCOC(=O)c1ccc(N=Nc2ccc(O)c(CC(=O)O)c2)cc1`, the fold change amounted to 0.801.

Regarding `CCCCCC(=O)/C=C/C=O`, the fold change stood at 1.61.

Consider `CCCCC/C=C\C/C=C\CCCCCCCC(=O)OC[C@H](O)CO`, for which the fold change came out at 0.477.

`COc1ccc2c(c1)c(CC(=O)Nc1cccnc1)c(C)n2C(=O)c1ccc(Cl)cc1`: the fold change is 0.947.

Regarding `Nc1nc2[nH]c(=O)[nH]c2c(=O)[nH]1`, the fold change was found to be 0.746.

On to `CCCCCCCCCCCCCCCCOC[C@H](COP(=O)([O-])OCCCCCC[N+](C)(C)C)OC(C)=O`, for which the fold change stood at 1.73.

As to `O=C(CCC/C=C\C[C@@H]1[C@@H](/C=C/[C@@H](O)CCc2ccccc2)[C@H](O)C[C@@H]1O)NC(CO)CO`, the fold change was 1.15.

Take `C[C@H](CCCO)[C@H]1CC[C@H]2[C@@H]3[C@H](O)C[C@H]4CC(=O)CC[C@]4(C)[C@H]3C[C@H](O)[C@]12C`: the fold change was 0.203.

On to `FC(F)(F)c1ccc(/C=C/c2cc(Cl)cc(Cl)c2)cc1`, for which the fold change was determined as 0.839.

As to `C/C(O)=C1\C(=O)[C@@H]2[C@H]3c4c[nH]c5cccc(c45)C[C@H]3C(C)(C)N2C1=O`, the fold change is 0.893.

As to `CC(C)(C)OC(=O)Nc1cccc2[nH]ccc12`, the fold change amounted to 0.676.
